In the library only some 6.2% were active in any assay of this set; here they are far more common.
KB-3-1 tox: qHTS assay for MDR1-selective chemotherapeutics: Primary screen using the parental adenocarcinoma cell KB-3-1; KB-3-1 viability, CellTiter-Glo ATP luminescence, 72 h; 400,000 compounds, 1.4% hits; Potency, µM (series often up to 46.1 µM), hits mostly cytotoxic; further: on the % scale 0 is the no-effect control and ±100 the full control effect; nearly all actives have a fitted effect of over 60% in size
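Cytotoxicity measured as CellTiter-Glo luminescence after 72 h at 37 C. Compound titrations were pinned onto drug-naive KB-3-1 parental adenocarcinoma cells grown in DMEM with 10% FBS, and normalized data fitted to concentration-response curves.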
ATXN viability: Viability Counterscreen for Primary qHTS for Inhibitors of ATXN expression | AID 651635, 2014 | 400,000 compounds, 0.49% hits | Potency, µM (doses to about 56.7 µM), hits mostly cytotoxic | S2 cells (HEK-293 line with an ATXN2-luciferase reporter) viability, CellTiter-Fluor protease fluorescence, 24 h; further: nearly all actives have a fitted effect of over 40% in size
HT1080-NT tox: qHTS for induction of synthetic lethality in tumor cells producing 2HG: qHTS for the HT-1080-NT fibrosarcoma cell line | HT-1080-NT fibrosarcoma viability, CellTiter-Glo ATP luminescence, 48 h | Potency, µM (doses to about 46.1 µM), for inactives: top-dose activity, negative = less viability, usual class: cytotoxic | 360,000 compounds, 1.6% hits;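 further: NT is the 2HG producing partner of a matched IDH1 knockdown line; 0% = DMSO-treated cells and -100% = media-only wells without cells; nearly all actives have a fitted effect of over 55% in size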
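Toxicity toward the 2HG-producing NT line was scored as %Activity, normalised to DMSO and no-cell wells, from CellTiter-Glo luminescence after 48 hours' treatment.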
HT1080 IDH1KD tx: qHTS for induction of synthetic lethality in tumor cells producing 2HG: qHTS for the HT-1080-IDH1KD cell line. HT-1080 IDH1 knockdown viability, ATP luminescence, 48 h. Potency, µM (doses to about 46.1 µM), for the others: top-dose activity, negative = toxicity, most hits filed as cytotoxic. 360,000 compounds, 2% hits. AID 686971, 2013;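 further: 0% = DMSO wells and -100% = cell-free medium wells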
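% activity derives from luminescence (CellTiter-Glo), normalised to DMSO and no-cell wells. HT-1080-IDH1KD cells, 750/well, had 48 h compound exposure at 37 °C.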
KB-V1 MDR tox: qHTS assay for MDR1-selective chemotherapeutics: Primary screen using the drug-selected MDR subline cells KB-V1; KB-V1 MDR cells viability, CellTiter-Glo, 72 h; Potency, µM (titrated, usually from 46.1 µM), actives largely listed as cytotoxic; 400,000 compounds, 3.4% hits; AID 1347076, 2019; further: on the % scale 0 is the no-effect control and ±100 the full control effect; nearly all actives have a fitted effect of over 60% in size
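KB-V1, DMEM (no phenol red) + 10% FBS; cpd pin-transferred, titration series; 72 h, 37 degrees C; CellTiter-Glo, luminescence. Data normalized, curve-fit.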
ATXN2 expr inh: Primary qHTS for Inhibitors of ATXN expression; HEK-293 ATXN2-luciferase reporter, luminescence, 24 h; Potency, µM (series often up to 57 µM), inactives show at the highest dose activity change, negative = inhibition, hits mostly inhibitors; 360,000 compounds, 0.72% hits; AID 1745845, 2022; further: on the % scale 0 is the no-effect control and ±100 the full control effect; nearly all actives have a fitted effect of over 55% in size
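qHTS (up to 57 uM final) was run with 24 h compound exposure of reporter cells at 37 °C. Each well was multiplexed: SteadyGlo luminescence measured ATXN2-luciferase expression after a fluorogenic Gly-Phe-AFC viability readout (25 uM final).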
Numbers without * were called inactive; i = inactive; ? = inconclusive; . = no result shown; ! = not active in a repeat; [ ] = dose if it differs, or a comment. The call rests on the fitted dose curve; in most records, active means well fitted curve in the direction sought with a large enough effect; inconclusive means small, poorly fitted or top-dose-only effect, or another doubt; inactive means no such curve, though single readings can be large; an effect the other way counts as inactive or inconclusive. Potency means the concentration at half of the fitted maximal effect.

SMILES	KB-3-1 tox	ATXN viability	HT1080-NT tox	HT1080 IDH1KD tx	KB-V1 MDR tox	ATXN2 expr inh
Cc1cccc(C(=O)Nc2ccccc2C(=O)OCc2c(C)noc2C)c1	i	i	9%	-1%	3.3µM*	-11%
Cc1ccc2oc(=O)n(CCNC(=O)Nc3ccccc3Cl)c2c1	i	i	.	.	i	-3%
CCOc1cc2ncc(C#N)c(Nc3ccc(F)c(Cl)c3)c2cc1NC(=O)C=CCN(C)C	.	.	.	.	.	22µM*
O=C(NCC1Cc2cccc(-c3ncccn3)c2O1)C1CCCO1 (configuration not stated)	.	i	.	.	.	.
CCOC(=O)c1c(N)sc2c1CCN(Cc1ccccc1)C2	15µM*!	i	.	.	i	-14%
COc1ccc(-c2cc(C(F)(F)F)n3nc(C(=O)Nc4cc(C(F)(F)F)ccc4Cl)cc3n2)cc1OC	i	i	.	.	i	8%
CC(=O)Nc1ccc(NC(=O)C2Cc3c(-c4ccco4)ccnc3O2)cc1 (configuration not stated)	i	i	1%	-1%	i	3%
Cc1cc(C)n(-c2nc3ccccc3nc2N2CCN(c3cccc(C)c3C)CC2)n1	i	i	.	.	i	12%
CC(=O)c1cccc(-c2ccnc3c2CC(C(=O)NCc2ccco2)O3)c1 (configuration not stated)	1.2µM*	?	?	1.3µM*	0.92µM*	-11%
O=C(CSc1nc(C2CCCCC2)n(-c2ccccc2)n1)NCC(F)(F)F	i	i	3%	5%	8.2µM*	8%
CC(=O)CCSc1ncnc2sc(-c3ccccc3)cc12	i	i	-5%	-4%	i	91%
COc1cccc(-c2cnc3c(NC=O)cc(-c4ccc(O)c(OC)c4)cn23)c1	?	?	?	?	i	-68%
Cc1ccc2nc(-c3ccc(NC(=O)CSc4nc(N)cc(=O)[nH]4)cc3)sc2c1	?	i	9.2µM*	12µM*	i	80%
CCOC(=O)c1cn(-c2ccccc2)nc1-c1ccncc1	?	i	0%	0%	18µM*	1%
CCCn1c(NC(=O)c2cccc(S(=O)(=O)N3CCCC3)c2)nc2ccccc21	16µM*	?	?	?	16µM*	16µM*
CC(NCC(=O)Nc1ccccc1C(=O)NC1CC1)c1cccc(C(F)(F)F)c1 (configuration not stated)	i	i	-6%	-1%	i	-17%
Cc1ccc(S(=O)(=O)N2CCC(C(=O)NC3CCCC3)CC2)cc1Cl	i	i	-3%	0%	i	-25%
CC(=O)Nc1ccc(OCc2ccc(S(=O)(=O)Cc3ccccc3)cc2)cc1	i	i	7%	1%	?	.
Clc1ccc(CN(CCCNc2ncnc(NCCCc3cnc[nH]3)n2)c2ccc(Br)cn2)cc1Cl	?	.	.	.	i	.
O=S(=O)(c1ccc(Oc2ccc(Cl)cc2)c(S(=O)(=O)N2CCCCC2)c1)N1CCCCC1	i	i	12%	8%	3.3µM*	2%
COc1ccc(-c2ccc(=O)n(CC(=O)NC3CCc4ccccc43)n2)cc1OC (configuration not stated)	i	?	11%	9%	?	8%
CC1(C)CC(=O)C2=C(C1)Oc1nc3ccccc3cc1C2C(C#N)C#N (configuration not stated)	21µM*	?	18µM*	23µM*	?	-10%
CCCC[C@@H]1CNCCN1CCc1cc(C(F)(F)F)cc(C(F)(F)F)c1	?	35µM*	0%	-9%	?	?
Cc1ccccc1CS(=O)(=O)c1cnc2ccccc2n1	i	i	23µM*	?	?	-6%
Cc1ccc(-n2c(=O)c3c(c4cc(C)ccc4n3C)n(CC(=O)NCc3ccccc3Cl)c2=O)cc1	i	i	.	.	i	9%
SMILES	KB-3-1 tox	ATXN viability	HT1080-NT tox	HT1080 IDH1KD tx	KB-V1 MDR tox	ATXN2 expr inh
O=C(NCCOc1ccccc1F)c1cc([N+](=O)[O-])ccc1N1CCOCC1	?	?	6.5µM*	8.2µM*	i	-23%
CNC(CC(=O)c1ccc([N+](=O)[O-])cc1)C(Cl)(Cl)Cl (configuration not stated)	?	28µM*	?	?	i	25µM*
CCc1ccccc1NC(=O)CSC1=Nc2ccccc2C2=NC(Cc3ccccc3)C(=O)N12 (configuration not stated)	i	?	.	.	?	10%
C=C1CC2C(CCC3(C)C2CCC3(O)C(C)=O)C2(C)CCC(=O)C=C12 (configuration not stated)	21µM*	?	?	-29%	21µM*	-25%
Cc1ccc(OCCn2cc(/C=C(\C#N)C(=O)NCC3CCCO3)c3ccccc32)cc1 (configuration not stated)	i	i	-4%	-10%	21µM*	-5%
Cc1ccc(CSc2nccc(-c3c(C)nc4ccccn34)n2)cc1	18µM*	?	2%	1%	6.5µM*	.
CC(C)c1ccc(S(=O)(=O)N2CCC(C(=O)N3CCN(c4cccc(Cl)c4)CC3)CC2)cc1	i	i	-14%	-14%	i	-12%
N#CCSc1nnc(COc2cccc3ccccc23)n1-c1ccccc1	16µM*	?	?	?	16µM*	?
CCCn1c(SCc2nc(-c3ccc(OC)cc3OC)no2)nnc1-c1ccc(Cl)cc1	i	?	.	.	i	?
O=C(Cn1cnc2c(nnn2Cc2ccc(F)cc2)c1=O)N1CCCc2ccccc21	i	?	3%	1%	16µM*	-5%
COc1ccccc1C1CN(Cc2c(C)nn(C)c2Cl)Cc2ccccc2O1 (configuration not stated)	.	i	.	.	.	.
Cc1cccc(N2CCN(S(=O)(=O)c3ccc4c(c3)CCC(=O)N4)CC2C)c1 (configuration not stated)	i	i	-13%	-27%	15µM*	-1%
CN(C)Cc1csc(NC(=O)Nc2cccc(C(F)(F)F)c2)n1	i	i	?	?	i	-11%
COC(=O)C(CCC(=O)CN1C(=O)c2ccccc2C1=O)N1C(=O)c2ccccc2C1=O (configuration not stated)	i	i	3%	9%	i	.
Cc1cc(C)c2nc(N(CCCN(C)C)C(=O)c3ccc4c(c3)OCCO4)sc2c1	?	?	12µM*	?	26µM*	?
O=C1CCCC2=C1C1(CCSCC1)N=C(Nc1nc3ccccc3o1)N2	i	.	.	.	i	.

Compound activity (PubChem)
